This is part of a sample that, as a whole, favours compounds with a hit. Of some 79,000 tested, about 15% had one in any assay. Calls of active or inactive are those of the source. No stated cut-off is given here; in the data, active means growth inhibition above about 70%; inactive means the rest.
Assay: NCI Yeast Anticancer Drug Screen. Data for the sgs1 strain (AID 173);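 further: 0% = growth of vehicle-only control cultures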
Settings: S. cerevisiae sgs1 mutant, stronger effect = higher value
Method: Growth inhibition of yeast strains with defined genetic alterations is measured as a screen for potential anti-cancer activity. Selected strains with alterations in DNA damage repair or cell cycle control were exposed to compounds and growth inhibition was measured relative to vehicle treated controls. The strain used in this assay is sgs1

Measured: growth inhibition

COc1ccc(/C=C/C(=O)c2ccccc2)cc1OC
inactive: at 1.2 µM -11% | at 3.7 µM -2% | at 11.0 µM 5% | at 33.0 µM 51%
active: at 100.0 µM 96%

Nc1n[n+]([O-])c2ccc(Cl)cc2[n+]1[O-]
inactive: at 1.2 µM 18% | at 3.7 µM 55%
active: at 11.0 µM 78% | at 33.0 µM 91% | at 100.0 µM 95%

COc1cc(CSc2ccc(O)cc2)cc(O)c1O
inactive: at 1.2 µM -1% | at 3.7 µM -2% | at 11.0 µM -1% | at 33.0 µM -1% | at 100.0 µM 2%

CCCC(=O)Oc1c(C)cc([N+](=O)[O-])cc1[N+](=O)[O-]
active: at 11.0 µM 99% | at 33.0 µM 99% | at 100.0 µM 99%
inactive: at 1.2 µM 5% | at 3.7 µM 27%

CNC(=O)OCc1c(COC(=O)NC)c(-c2ccc(Cl)cc2)n2c1CCC2
active: at 100.0 µM 89%
inactive: at 1.2 µM -11% | at 3.7 µM -28% | at 11.0 µM -41% | at 33.0 µM -23%

COC(=O)C1=C(C(=O)OC)C(C(=O)OC)C(C(=O)OC)C(C(=O)OC)(C(=O)OC)C(C(=O)OC)=C1C(=O)OC (stereo not given)
inactive: at 1.2 µM -18% | at 3.7 µM -11% | at 11.0 µM -7% | at 33.0 µM 18% | at 100.0 µM 60%

O=C(O)c1ccc(N2C(=O)C=CC2=O)cc1
inactive: at 1.2 µM 0% | at 3.7 µM 4% | at 11.0 µM 14% | at 33.0 µM 31% | at 100.0 µM 67%

CCOC1=C/C(=N\Nc2ccc([N+](=O)[O-])cc2)CCC1
inactive: at 1.2 µM 1% | at 3.7 µM 3% | at 11.0 µM 18% | at 33.0 µM 50% | at 100.0 µM 20%
